Measurements from PubChem BioAssay (NCATS).
Values joined by “and” are separate entries in the source; they are usually repeats but may differ in a detail not shown here. Equal entries are not always repeated. Records with an inconclusive call do not appear. Active and inactive are the calls of the source. Calls follow the shape of the dose curve; as a rule, active = well fitted curve in the direction sought with a large enough effect; inconclusive = small, poorly fitted or top-dose-only effect, or another doubt; inactive = no such curve, though single readings can be large; an effect the other way counts as inactive or inconclusive.

Columns and labels:
[1] = qHTS of pediatric cancer cell lines to identify multiple opportunities for drug repurposing: Primary screen for control Hh wild type fibroblast cells (AID 1347106); also: nearly all actives have a fitted effect of over 55% in size
Procedure, shortened: (§1)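 Cells (500-1,000/well) in growth media were settled 5 h at 37 degrees C, then given compounds for 48 h. Viability was read as CellTiter-Glo luminescence. Primary runs used MIPE at 11 points (0.78 nM-46 µM) and NPC at 8 points (0.59 nM-46 µM); follow-ups used 11 points.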

[2] = qHTS of pediatric cancer cell lines to identify multiple opportunities for drug repurposing: Primary screen for Rh30 cells (AID 1347107); also: nearly all actives have a fitted effect of over 75% in size
Procedure, shortened: as §1

[3] = qHTS of pediatric cancer cell lines to identify multiple opportunities for drug repurposing: Primary screen for Rh41 cells (AID 1347108); also: nearly all actives have a fitted effect of over 70% in size
Procedure, shortened: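 Luminescence from CellTiter-Glo served as readout of metabolically active cells after 48 h compound exposure. Titrations: MIPE 11-point, from 0.78 nM; NPC 8-point, from 0.59 nM (final). Concentration-response curves came straight from the primary screen.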

[4] = qHTS of pediatric cancer cell lines to identify multiple opportunities for drug repurposing: Confirmatory screen for NB1643 cells (AID 1347109); also: nearly all actives have a fitted effect of over 45% in size
Procedure, shortened: as §1

[5] = qHTS of pediatric cancer cell lines to identify multiple opportunities for drug repurposing: Confirmatory screen for A673 cells (AID 1347110);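 also: cells exposed to compound for 48 h before the viability read; nearly all actives have a fitted effect of over 65% in size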
Procedure, shortened: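 qHTS titration format: primary MIPE 0.78 nM-46 µM (11 pts), NPC 0.59 nM-46 µM; confirmation 11 pts. 48 h, CTG luminescence.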

[6] = qHTS of pediatric cancer cell lines to identify multiple opportunities for drug repurposing: Confirmatory screen for LAN-5 cells (AID 1347113); also: nearly all actives have a fitted effect of over 65% in size
Procedure, shortened: as §1

[7] = qHTS of pediatric cancer cell lines to identify multiple opportunities for drug repurposing: Confirmatory screen for NB-EBc1 cells (AID 1347115);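 also: cells exposed to compound for 48 h before the viability read; nearly all actives have a fitted effect of over 45% in size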
Procedure, shortened: as §1

[8] = qHTS of pediatric cancer cell lines to identify multiple opportunities for drug repurposing: Confirmatory screen for SJ-GBM2 cells (AID 1347116); also: nearly all actives have a fitted effect of over 60% in size
Procedure, shortened: (§2)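 Viability measured as metabolically active cells via CellTiter-Glo luminescence following 48 hours of compound exposure, 11-point dilutions in confirmatory testing. 500-1,000 cells/well plated 5 hours before dosing; controls were DMSO and 2.3 µM bortezomib.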

[9] = qHTS of pediatric cancer cell lines to identify multiple opportunities for drug repurposing: Confirmatory screen for SK-N-MC cells (AID 1347111);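 also: cells exposed to compound for 48 h before the readout; nearly all actives have a fitted effect of over 70% in size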
Procedure, shortened: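 Metabolically active cells were quantified by ATP-dependent luminescence (CellTiter-Glo, 15 min at room temperature) following 48 h treatment. Cells had been plated at 500-1,000 per well and settled for 5 h beforehand.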

[10] = qHTS of pediatric cancer cell lines to identify multiple opportunities for drug repurposing: Confirmatory screen for DAOY cells (AID 1347114); also: nearly all actives have a fitted effect of over 65% in size
Procedure, shortened: as §2

Measured: Potency
Potency is read from the fitted curve at half-maximal effect.

CN(Cc1cc(Br)cc(Br)c1N)C1CCCCC1
inactive: [1] | [2] | [3]

Clc1ccccc1CN1CCc2sccc2C1
inactive: [1] | [2] | [3]

O=P(O)(O)C(O)(Cc1cccnc1)P(=O)(O)O
inactive: [1] | [2] | [3]

C[C@@H]1CN(c2c(F)c(N)c3c(=O)c(C(=O)O)cn(C4CC4)c3c2F)C[C@H](C)N1
inactive: [1] | [2] | [3]

NC1(c2ccc(-c3nc4ccn5c(=O)[nH]nc5c4cc3-c3ccccc3)cc2)CCC1
active: [2] 18.7 µM | [3] 11.8 µM
inactive: [1]

CCN(CC)CCn1c(=O)c(Cc2ccc(OC)cc2)nc2ccccc21
inactive: [1] | [2] | [3]

COc1cnc(NS(=O)(=O)c2ccc(N)cc2)nc1
inactive: [1] | [2] | [3]

Cc1noc(NS(=O)(=O)c2ccc(N)cc2)c1C
inactive: [1] | [2] | [3]

CC1(C)[C@H](C(=O)O)N2C(=O)C[C@H]2S1(=O)=O
inactive: [1] | [2] | [3]

CN(C)CCc1c[nH]c2ccc(CS(=O)(=O)N3CCCC3)cc12
inactive: [1] | [2] | [3]

CCOC(=O)c1ccc(OC(=O)CCCCCN=C(N)N)cc1
inactive: [1] | [2] | [3]

CCc1cc(C(N)=S)ccn1
inactive: [1] | [2] | [3]

CNS(=O)(=O)Cc1ccc2[nH]cc(CCN(C)C)c2c1
inactive: [1] | [2] | [3]

COc1ncnc(NS(=O)(=O)c2ccc(N)cc2)c1OC
inactive: [1] | [2] | [3]

CC(C)C1CCC(C(=O)N[C@H](Cc2ccccc2)C(=O)O)CC1 (stereo partly specified)
inactive: [1] | [2] | [3]

OC(Cn1cncn1)(Cn1cncn1)c1ccc(F)cc1F
inactive: [1] | [2] | [3]

O=C(O)CCn1c2c(c3ccccc31)C[C@H](NS(=O)(=O)c1ccc(F)cc1)CC2
inactive: [1] | [2] | [3]

O=C(O)CSCC(=O)NC1CCSC1=O (stereo unspecified)
inactive: [1] | [2] | [3]

O=C(O)c1cccnc1
inactive: [1] | [2] | [3]

CC[C@H](NC(C)C)[C@H](O)c1ccc(O)c2[nH]c(=O)ccc12
inactive: [1] | [2] | [3]

C#CCN[C@@H]1CCc2ccccc21
inactive: [1] | [2] | [3]

CC(C)OC(=O)C(C(=O)OC(C)C)=C1SC=CS1
inactive: [1] | [2] | [3]

CCCN[C@H]1CCc2nc(N)sc2C1
inactive: [1] | [2] | [3]

CCn1cc(C(=O)O)c(=O)c2cc(F)c(N3CCNCC3)cc21
inactive: [1] | [2] | [3]

CN(C)CCc1c[nH]c2ccc(C[C@H]3COC(=O)N3)cc12
inactive: [1] | [2] | [3]

O=C(N[C@H](CO)[C@H](O)c1ccc([N+](=O)[O-])cc1)C(Cl)Cl
inactive: [1] | [2] | [3]

Cc1cccc(N(C)C(=S)Oc2ccc3ccccc3c2)c1
active: [7] 18500 nM
not listed: [9] | [10]
inactive: all other assays above

CC(C)(C#N)c1cc(Cn2cncn2)cc(C(C)(C)C#N)c1
not listed: [8]
inactive: all other assays above

O=C(O)c1cc(=O)[nH]c(=O)[nH]1
inactive: [1] | [2] | [3]

CCC(=O)O[C@]1(C(=O)CCl)[C@@H](C)C[C@H]2[C@@H]3CCC4=CC(=O)C=C[C@]4(C)[C@@]3(F)[C@@H](O)C[C@@]21C
active: [5] 20800 nM
inactive: all other assays above

Nc1nc(F)nc2c1ncn2[C@@H]1O[C@H](CO)[C@@H](O)[C@@H]1O
inactive: [1] | [2] | [10]
active: [3] 1.48 µM | [4] 465 nM | [5] 1850 nM | [9] 465 nM | [8] 1650 nM

CN(C)c1ccc(C(=C2C=CC(=[N+](C)C)C=C2)c2ccc(N(C)C)cc2)cc1
active: [1] 8.41 µM and 2.64 µM | [2] 11.9 µM and 5.9 µM | [3] 6.68 µM and 1.66 µM | [4] 1170 nM | [5] 1470 nM | [9] 737 nM | [6] 1170 nM | [10] 737 nM | [7] 1850 nM | [8] 1170 nM
